The values below come from PubChem BioAssay (NCATS).

SMILES strings stand for the structures. Results filed as inconclusive are left out. The source made the active and inactive calls. Unless noted, calls come from the whole dose curve; as a rule, active = well fitted curve in the direction sought with a large enough effect; inconclusive = small, poorly fitted or top-dose-only effect, or another doubt; inactive = no such curve, though single readings can be large; an effect the other way counts as inactive or inconclusive.

Assay [1] concerns the target Catechol O-methyltransferase (Homo sapiens) (UniProt P21964). Description: Confirmatory Screen for Target Class Profiling of Small Molecule Inhibitors of Methyltransferases (AID 1745852; calls by dose curve; note: potency is the fitted concentration of half-maximal effect; for activity change, negative = inhibition: % is set by controls: 0 for no effect and ±100 for the full control effect). Particulars: MTase-Glo luminescence, SAH detection, recombinant enzyme; measured here: COMT max response; stronger effect = lower value.
In assay [2] the target is Guanidinoacetate N-methyltransferase (Homo sapiens) (UniProt Q14353). Described as above. Particulars: MTase-Glo luminescence, SAH detection, recombinant enzyme; activity change, negative = inhibition: at 57.3 µM (top of the series).
Assay [3] deals with Rap guanine nucleotide exchange factor 3 (Homo sapiens) (UniProt O95398). Nature of the assay: Confirmatory qHTS for antagonist of cAMP-regulated guanine nucleotide exchange factor 3 (EPAC1) (AID 1645880). Note: potency is the fitted concentration of half-maximal effect; nearly all actives have a fitted effect of over 55% in size. The conditions noted are these: EPAC1 Rap1B-BODIPY-GDP exchange, fluorescence; series mostly up to 115 µM. The method, boiled down:
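Nucleotide exchange uses 100 nM EPAC1, 250 nM RAP1B-BODIPY-GDP and 50 uM GDP, with compounds in a concentration-titration series. After 5 min at room temperature, fluorescence (480 nm ex/540 nm em) is read every 5 min for 30 min. Data are normalized to control ATA and DMSO.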
For orientation: Quantitative high-throughput screening tests each substance at several concentrations.

The target is the same in assay [4]. Description: Confirmatory qHTS for agonist of cAMP-regulated guanine nucleotide exchange factor 3 (EPAC1) (AID 1645881).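 Note: EPAC1 catalysed release of BODIPY-GDP from Rap1B seen as fluorescence loss; 100% = effect of cAMP agonist control; nearly all actives have a fitted effect of over 75% in size.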 Particulars: EPAC1 Rap1B BODIPY-GDP exchange fluorescence; series mostly up to 154 µM.
Assay [5] has as its target Rap guanine nucleotide exchange factor 4 (Homo sapiens) (UniProt Q8WZA2). Description: Confirmatory qHTS for agonist of cAMP-regulated guanine nucleotide exchange factor 4 (EPAC2) (AID 1645884).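 Note: nucleotide exchange releases bodipy-GDP from Rap1 and this lowers its fluorescence; % is set by controls: 0 for no effect and ±100 for the full control effect; nearly all actives have a fitted effect of over 65% in size.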 Particulars: EPAC2 GEF activity, Rap1B-BODIPY-GDP fluorescence; series mostly up to 154 µM.
For assay [6] the target is unchanged. Nature of the assay: Confirmatory qHTS for antagonist of cAMP-regulated guanine nucleotide exchange factor 4 (EPAC2) (AID 1645885). For activity change, negative = inhibition: % is set by controls: 0 for no effect and ±100 for the full control effect. Note: nearly all actives have a fitted effect of over 25% in size. Note: potency is the fitted concentration of half-maximal effect. Particulars: EPAC2 Rap1B-BODIPY-GDP exchange fluorescence, biochemical; series mostly up to 114 µM.
Assay [7] concerns the target Rap guanine nucleotide exchange factor 3 (Homo sapiens) (UniProt O95398). Nature of the assay: Counterscreen qHTS for agonist of cAMP-regulated guanine nucleotide exchange factor 3 (EPAC1) (AID 1645889). Note: % of control where 0% means no effect; nearly all actives have a fitted effect of over 40% in size. The conditions noted are these: EPAC1 Rap1B-BODIPY-GDP exchange, fluorescence; series mostly up to 30.8 µM. Summed up:
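Measured: fluorescence of BODIPY-GDP bound to Rap1B, which falls as exchange proceeds. Conditions include 50 uM competing GDP, 5 and 30 min reads, and a later cAMP challenge for antagonist detection.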
Background: The purpose of a counterscreen is to sort out artefacts and off-target activity.

Sequence of Catechol O-methyltransferase (Homo sapiens) (P21964 whole entry, looked up): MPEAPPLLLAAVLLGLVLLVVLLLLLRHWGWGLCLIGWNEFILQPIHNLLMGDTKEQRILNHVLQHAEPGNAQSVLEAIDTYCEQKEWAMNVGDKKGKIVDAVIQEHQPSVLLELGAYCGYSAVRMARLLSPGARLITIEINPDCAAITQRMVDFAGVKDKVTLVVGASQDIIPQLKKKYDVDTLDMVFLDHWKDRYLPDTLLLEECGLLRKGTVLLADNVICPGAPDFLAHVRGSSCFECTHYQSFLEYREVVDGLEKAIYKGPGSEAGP
Sequence of Rap guanine nucleotide exchange factor 3 (Homo sapiens) (O95398 whole entry, looked up): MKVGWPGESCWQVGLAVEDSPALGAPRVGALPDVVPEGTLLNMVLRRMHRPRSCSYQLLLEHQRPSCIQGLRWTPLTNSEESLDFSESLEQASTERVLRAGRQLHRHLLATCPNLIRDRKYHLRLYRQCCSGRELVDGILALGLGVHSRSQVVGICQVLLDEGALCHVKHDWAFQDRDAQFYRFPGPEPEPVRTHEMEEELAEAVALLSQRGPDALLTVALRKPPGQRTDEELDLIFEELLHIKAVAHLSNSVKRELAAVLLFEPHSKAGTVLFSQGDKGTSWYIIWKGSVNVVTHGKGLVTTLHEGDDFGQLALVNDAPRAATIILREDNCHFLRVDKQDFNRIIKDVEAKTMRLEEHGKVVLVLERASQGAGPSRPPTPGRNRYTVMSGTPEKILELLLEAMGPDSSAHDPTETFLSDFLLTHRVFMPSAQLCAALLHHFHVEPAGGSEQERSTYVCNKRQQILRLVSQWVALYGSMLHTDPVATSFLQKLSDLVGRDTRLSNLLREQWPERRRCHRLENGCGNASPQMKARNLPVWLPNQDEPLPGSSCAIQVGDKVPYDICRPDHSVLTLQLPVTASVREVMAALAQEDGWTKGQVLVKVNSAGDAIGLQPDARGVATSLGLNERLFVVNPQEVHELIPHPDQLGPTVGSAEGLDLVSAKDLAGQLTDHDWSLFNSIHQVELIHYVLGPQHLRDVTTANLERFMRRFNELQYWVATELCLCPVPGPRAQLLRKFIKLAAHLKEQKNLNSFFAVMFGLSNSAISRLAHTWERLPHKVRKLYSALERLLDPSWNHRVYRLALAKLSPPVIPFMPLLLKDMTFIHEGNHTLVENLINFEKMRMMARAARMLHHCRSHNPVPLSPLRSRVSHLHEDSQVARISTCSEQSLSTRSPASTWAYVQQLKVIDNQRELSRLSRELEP
Sequence of Rap guanine nucleotide exchange factor 4 (Homo sapiens) (Q8WZA2 whole entry, looked up): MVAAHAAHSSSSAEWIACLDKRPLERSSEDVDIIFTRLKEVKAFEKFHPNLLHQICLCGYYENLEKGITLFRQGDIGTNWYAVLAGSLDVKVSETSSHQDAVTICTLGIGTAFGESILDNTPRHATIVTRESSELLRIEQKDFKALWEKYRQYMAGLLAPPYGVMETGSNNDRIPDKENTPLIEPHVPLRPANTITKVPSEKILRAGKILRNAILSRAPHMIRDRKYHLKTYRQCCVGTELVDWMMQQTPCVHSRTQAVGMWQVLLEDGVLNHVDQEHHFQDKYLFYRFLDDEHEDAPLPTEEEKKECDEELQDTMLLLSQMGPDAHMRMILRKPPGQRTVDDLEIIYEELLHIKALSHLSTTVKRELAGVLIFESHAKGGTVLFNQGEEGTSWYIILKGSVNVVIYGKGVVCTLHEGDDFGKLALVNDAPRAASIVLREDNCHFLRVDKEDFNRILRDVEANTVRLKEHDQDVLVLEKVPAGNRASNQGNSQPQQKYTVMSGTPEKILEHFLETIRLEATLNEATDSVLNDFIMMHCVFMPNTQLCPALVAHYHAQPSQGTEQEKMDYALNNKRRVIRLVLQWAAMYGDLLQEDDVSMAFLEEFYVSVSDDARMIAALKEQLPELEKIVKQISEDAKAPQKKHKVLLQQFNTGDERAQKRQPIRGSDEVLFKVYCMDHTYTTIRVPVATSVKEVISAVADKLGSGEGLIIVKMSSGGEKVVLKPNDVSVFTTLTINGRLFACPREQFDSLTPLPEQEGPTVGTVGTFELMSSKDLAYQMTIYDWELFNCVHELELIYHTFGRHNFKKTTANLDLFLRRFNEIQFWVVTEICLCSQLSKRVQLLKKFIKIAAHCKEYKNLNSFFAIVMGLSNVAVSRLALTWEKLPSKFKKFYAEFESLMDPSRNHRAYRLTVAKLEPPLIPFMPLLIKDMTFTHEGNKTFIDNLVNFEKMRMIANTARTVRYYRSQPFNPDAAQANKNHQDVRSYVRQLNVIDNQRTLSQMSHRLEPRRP

Take `NO`: the activity in assay [1] stood at 3.62%. The activity change, negative = inhibition in assay [2] was -5.54%.
In the same order, the values of `COc1ccc(Br)cc1S(=O)(=O)NC(=O)/C=C/c1ccccc1Cc1ccc2ccccc2c1` are 3.65% and -3.05%.
For `Fc1ccc(C(OCCCc2cnc[nH]2)c2ccc(F)cc2)cc1`, in assay [1], the activity came out at 0.59%. The activity change, negative = inhibition in assay [2] amounted to 7.35%.
In the case of `OCC1O[C@H]([S-])[C@H](O)[C@@H](O)[C@@H]1O.[Au+]` (stereo partly specified), the activity in assay [1] was -38.3%. In addition, the Potency in assay [2] was 4.85 µM (active).
As for `N#C/C(=C\c1ccc(O)c(O)c1)C(=O)c1ccc(O)c(O)c1`, the Potency in assay [3] is 0.794 µM (active). For the same molecule, the Potency entry in assay [4] is “inactive”. In addition, the activation in assay [5] is 1.63% [at 17.1 µM, percent relative to cAMP agonist control] (inactive). The activity change, negative = inhibition in assay [6] is 16.6% [at 12.7 µM] (inactive). The outcome in assay [7] is “inactive”.
Turning to `COc1ccc(/C=C2\COc3ccc(C)cc3C2=O)cc1O`, the activity in assay [1] worked out at 3.43%. Besides, the activity change, negative = inhibition in assay [2] was -4.7%.
Regarding `O=C(c1cc(O)c(O)c([N+](=O)[O-])c1)c1ccccc1F`, the activity in assay [1] is -103%. Further, the activity change, negative = inhibition in assay [2] was -5.06%.
For the molecule `O=C1O/C(=C/Br)CCC1c1cccc2ccccc12` (stereo unspecified), the Potency result in assay [4] and in assay [5] was “inactive” throughout. The Potency in assay [6] is 49.4 µM (active).
For the molecule `Oc1cc2c(cc1O)CN(C(=S)NCCc1ccc(Cl)cc1)CCC2`, the Potency result in assay [4] and in assay [5] was “inactive” throughout. Besides, the activity in assay [1] is 160%. In addition, the activity change, negative = inhibition in assay [2] was 2.52%.
Turning to `COc1cc(OC)c(/C=C2/C(=O)Nc3ccccc32)c(OC)c1`, the activity in assay [1] is -23%. The Potency in assay [2] was 27.3 µM (active).
